Whole data set: some 25,000 sequences, median “ln(normalized median fluorescence intensity)” near 9.7, cut for the highest 2% near 11. For the sample, the highest values were picked, then their nearest neighbours and some sequences at random.
The sequences below were run on PfAP2-HC AP2 domain (GST-tagged) (assay: gcPBM binding intensity (ln(normalized median fluorescence intensity)); higher = stronger DNA binding).
In short: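 The highest Masliner-normalised natural-log median intensity across replicate spots of either probe orientation is reported as binding intensity. GST-tagged P. falciparum DNA-binding domains expressed in E. coli were applied for 1 h to an Agilent 4 × 180k array of primer-extended double-stranded 36-bp intergenic genomic probes plus negative controls, and bound protein was detected with Alexa488 anti-GST antibody and scanned at 488 nm.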

Sequence	gcPBM binding intensity (ln)
AATATATAAATATATACACACAAAAACATATATATA [CACACA_site1318]	9.99
AAAAAAAACAGACACACACACACATATACATACATA [CACACA_site2665]	11.5
CGCGCACCCAGACACACACACACACCGATATATATA [CACACA_site8687]	10.9
GATGTTGCAAAATTCTGTACATATAAATGTATACAT [XGTACX_site5009]	9.64
ATATAGAAAATGCATACACACTTTATATATATATTT [CACACA_site4658]	9.9
ATTCATTCATATGTTACACACACACGCCCACATAAA [CACACA_site7513]	10.6
TGCACAAAATTATGCACACACCTAAAATTAATTTTT [CACACA_site5596]	9.8
ATCAAGCACCAACACACACACACACCCCCACCCACA [CACACA_site370]	11.3
TACATACACAGACACACACACATATATATATATATA [CACACA_site3557]	10.9
TGTCATGATACATACACACACATACCCATACCCATA [CACACA_site5211]	10.6
AAGTAAAAAAATAGCACACACACAAAAACACAGACA [CACACA_site4839]	10.7
AGAAAAAAAAAACACACACACACACCCTCAATATAA [CACACA_site39]	10.5
AGTAAGAGGCATTAAGCATGCATATTATTATAAGCA [TGCATGCA_site237]	9.85
ATATATACAAGTATTTTTTTTTCAAACATTATTTTT [CACACA_negctrl_site1808]	9.68
TGATCAGATAGACACACACACAAAAAAAAAAAAAAA [CACACA_site7805]	10.1
AGTATACTCGGACACACACACACATATATATATATA [CACACA_site5031]	11.7
AAAAAAAACAGACACACACACAAATACATACACAAA [CACACA_site705]	10.5
AAAAAAAAAAAAAACACACACACACCCATAAATATA [CACACA_site151]	11.2
ATTAATTATATATATACACACACATACACCCAAATA [CACACA_site9126]	10.3
ACATATACAAGACACACACACAACGTTTTAATAAAT [CACACA_site7017]	11.2
TTAAAAATAAAAAATACACACTCTAGTCCATGTAAC [CACACA_site3640]	10.1
ATACTAAAGAAACACACACACATATATATATAGAAT [CACACA_site100]	10.9
AAATAAGAACATAGAATGCACTTTTTTTTTTTTTCC	9.51

Sequence	gcPBM binding intensity (ln)
TTTTTTTTTGAATACAGTACACAAGTGTTAAGTTTA [XGTACX_site7069]	9.36
TGATAATAAGCATACACACACACACTAAAAAAAAAA [CACACA_site6478]	10.9
ATTCCACTGTTTTAGTGTACTGGTCGTTTTTTTTTT [XGTACX_site1738]	9.89
TTATCATTTTAATGGTGTACTCAATAAAAACTTTAA [XGTACX_site4595]	9.13
TTATCACATTATTGCACACACATAAAGAAAAAAATA [CACACA_site2841]	9.94
TACAAACAGACATATACACACAAAAAAAAAATAAAA [CACACA_site2562]	9.89
TACACGCATAGACACACACACACACGCATATAAATA [CACACA_site6446]	11.3
TAAATATATAAATACACACACATACACAAAAAAAAA [CACACA_site5890]	10.9
CATATACATACACATACACACATACACCCATACACA [CACACA_site8514]	10.2
ATAAGAAAAAGACACACACACAAAAAAAAAAAAAAA [CACACA_site2828]	10.2
AAAAATAATGCACATATATATAATATGTATATGTAT [CACACA_negctrl_site443]	9.75
ATGTTTTATAAAAGGCGTACACATATGCTTAAGTAA [XGTACX_site6232]	9.71
AATATATATAAATAAACACACACAAATATAATAAAA [CACACA_site9176]	10.8
TGAATAAATCAAAGCACACATACACCCACATATATA [CACACA_site286]	10.2
AAAATACACGCATACACACACACACGCGCACATATA [CACACA_site6448]	10.6
TTTTTATTTATTAATACACACACACCCACCCACAAA [CACACA_site7965]	10.4
AAAAAAAAAAAATGTGCACACGCGTACAGACAAAAA [CACACA_site2005]	10.3
ATACATCAAGGACACACACACACACGCACACGCACA [CACACA_site6310]	10.7
AAAATAATGTATATAGTGCAAATGAAAACGAAAAAA [GTGCAC_site9455]	10.1
AAACAATTTTTTAAAAGTACTTGAAAATTGTGAAAT [XGTACX_site2461]	9.63
ATGCTTTTGTCATGTGCACACACGTATATATTATAT [CACACA_site4163]	10.3
CACTAAAATAAACACACACACACACCGATATATATA [CACACA_site9379]	10.8
AAAGATGATAAAATATGTACACACAGTTTATACATT [XGTACX_site8703]	9.95

Sequence	gcPBM binding intensity (ln)
TTAAATAAAATAAAAACATGCACACTTTATTTTTTT [TGCATGCA_site719]	9.74
ATACGTATATAATATACATGCATATATAGCACATAC [TGCATGCA_site376]	9.83
TATAATATTATACATAGTACACATCACACATCGCAA [XGTACX_site4650]	9.99
ATCAAATAATAGCAAACACACAAAAAATAAAAAAAA [CACACA_site4146]	9.93
CACATACACATACAAACACACATTATATATATATAT [CACACA_site8460]	10.4
TAAAAAGGAAAACACACACACACATATATATATATA [CACACA_site3588]	11.4
AAATAAATTAAAATAAATTAAATTAAATTAGCATTA [GTGCAC_negctrl_site531]	9.52
TTTTCTAAAAAAAGTTGTACATCTTATTTATATTAT [XGTACX_site295]	9.63
CACCCCCACAGACACACACACACACCCATATATATA [CACACA_site364]	10.6
TAAATACAGACATATACACACATATATATATATATA [CACACA_site4382]	9.75
GTAAAAAAATAGCACACACACAAAAACACGCACAAA [CACACA_site6723]	11.4
ACTTGTAAGAAACACACACACACACCGATATATATA [CACACA_site4594]	11.2
ATAATCCTTAAACACACACACACACTAATAAATAAA [CACACA_site8052]	10.8
TATATATATATAGACACACACACACCCATATATATA [CACACA_site4117]	10.9
TAAAGAAAAAGAGAATGTACATGAGAAAAGTATACT [XGTACX_site7472]	9.79
GGAATAATATAAAACACACACATAAATATAAATATA [CACACA_site3376]	10.7
ATAATAAAAAAAAATGCACACATATATATATATATA [CACACA_site8766]	9.8
TAACTTTTTTTTTTTTTTTTTTAACTTTTATGTAAT [GTGCAC_negctrl_site156]	9.45
CACATACATATATACACACACAAAATAATAAAATAA [CACACA_site2308]	10.4
AATAACCACCAACACACACACATATATATATATATA [CACACA_site3540]	10.2
TACACGCAGAAACACACACACACACCCATATATATA [CACACA_site637]	11.4
TTATATATAGATCACACACACACACCGGTTTTAAAA [CACACA_site4220]	11.2
TAAGTATACGCATACACACACACACCCAAAAAAAAA [CACACA_site425]	10.4

Sequence	gcPBM binding intensity (ln)
ATTTCTTATTAAATTACACACAAAGTAAATAAATCT [CACACA_site3924]	9.54
TACTTACCAAAATACACACACACACCCAATATATAA [CACACA_site1871]	10.5
TTGTATATATTTATATGTACATATATTACTTTTGCT [XGTACX_site2449]	9.83
TATATATAACTTTATTGTACAAAATATTATGTATTC [XGTACX_site981]	9.66
TCAACAAATAAACTTTGTACATATATACAAAATATA [XGTACX_site4447]	9.53
TTTATTAATAAACACACACACACACCCAAAATAAAA [CACACA_site7966]	11
AAAATACATAAACACACACACACACCGATATATATA [CACACA_site9186]	11.6
AAAGAAGGTAAACACACACACACACCGACAAAAAAA [CACACA_site9255]	11.5
TAAATAAAAAGACACACACACATATTTATATTTATA [CACACA_site7135]	10.4
GTTATAAATAAATATACACACATATATAAAATACAT [CACACA_site7146]	9.97
TATTGTAAGAAAGGCACACAGATAAAATTATTATAT [CACACA_site2921]	9.87
AGGTGATTAATATATACACACATACATATATATATA [CACACA_site8913]	10
TTATTTTTTAGTAGTACACACTTTTTGTACCTTTTA [CACACA_site4503]	9.87
TGGCAAAATAGGCACACACACATATACATATATATT [CACACA_site1059]	10.3
CCCACAGACGGACACACACACACACCGACACATATA [CACACA_site4356]	11
ATTATGCACGGACACACACACACACCCCTAAAAAAT [CACACA_site5426]	11.4
ATAAATAAATAAATAAATAAATAAATAAATATATAT [CACACA_negctrl_site1728]	9.74
TACAAATATGGACACACACACATATATATATATATA [CACACA_site4488]	11.3
TGAACACCCACAAATACACACAAAAAAAATAAATAA [CACACA_site248]	10.6
ATAATAAGCAAACACACACACACAAAAAAAAAAAAA [CACACA_site720]	11.6
